Data: PubChem BioAssay (NCATS)
Inconclusive results are not listed. Active and inactive are the calls of the source. Unless noted, the call rests on the fitted dose curve; in most records, active means well fitted curve in the direction sought with a large enough effect; inconclusive means small, poorly fitted or top-dose-only effect, or another doubt; inactive means no such curve, though single readings can be large; an effect the other way counts as inactive or inconclusive.

Experiments:
[1] = UWB1.289 Cancer Cell Toxicity qHTS against the NCATS CANVASS Library (AID 1347347); further: nearly all actives have a fitted effect of over 60% in size; further: potency means the concentration at half of the fitted maximal effect
Procedure, shortened: (§1)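 1000 cells/well; 4 h settle; 11-pnt titration; 72 h, 37 degrees C, 5% CO2; CellTiter-Glo, 15min RT; luminescence read.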

[2] = U-118MG Cancer Cell Toxicity qHTS against the NCATS CANVASS Library (AID 1347351); further: potency means the concentration at half of the fitted maximal effect
Procedure, shortened: as §1

[3] = A2780 Cisplatin Sensitive Ovarian Cancer Cell Toxicity qHTS against the NCATS CANVASS Library (AID 1347353); further: on the % scale 0 is the no-effect control and ±100 the full control effect; nearly all actives have a fitted effect of over 60% in size
Procedure, shortened: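 Seventy-two-hour exposure of cisplatin-sensitive A2780 ovarian cells to an 11-concentration qHTS series; cytotoxicity is inferred from loss of ATPLite luminescence. Bortezomib titration served as positive control.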

[4] = HEK293 18hr Apoptosis Induction qHTS against the NCATS CANVASS Library (AID 1347357); further: potency means the concentration at half of the fitted maximal effect
Procedure, shortened: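 Caspase-Glo 3/7 luminescence (15 min, room temperature) measured apoptosis after an 18-hour, 37 degrees C exposure of HEK293 cells (500 cells/well) to compounds in 11 points.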

[5] = HPAF-II 12hr Apoptosis Induction qHTS against the NCATS CANVASS Library (AID 1347358); further: 0% is about no effect
Procedure, shortened: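 Apoptosis in HPAF-II pancreatic cancer cells is scored as caspase 3/7 luminescence following a 12-hour exposure to an 11-point compound series.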

[6] = KB-3-1 Cancer Cell Toxicity qHTS against the NCATS CANVASS Library (AID 1347366); further: nearly all actives have a fitted effect of over 75% in size; further: potency means the concentration at half of the fitted maximal effect
Procedure, shortened: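 CellTiter-Glo luminescence measured viability after 72 h at 37C. KB-3-1 cells were seeded at 500 per well in DMEM/10% FBS.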

[7] = MCF7 Cancer Cell Toxicity qHTS against the NCATS CANVASS Library (AID 1347369); further: potency means the concentration at half of the fitted maximal effect
Procedure, shortened: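 Cytotoxicity was measured as CellTiterGlo luminescence (ATP) after 72 h at 37 °C. The cells were MCF7 at 500 per well, with an 11-point compound concentration series.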

[8] = target: Nuclear receptor subfamily 1 group I member 3 (Homo sapiens) (UniProt Q14994); experiment: qHTS for Constitutive Androstane Receptor (CAR) Antagonist screened against the NCATS CANVASS Library (AID 1347372); further: potency means the concentration at half of the fitted maximal effect;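 on activity change, negative = inhibition: cells stimulated with 50 nM CITCO agonist so inhibition reflects antagonism; luciferase from CYP2B6 promoter reporter driven by hCAR in HepG2 cells; on the % scale 0 is the no-effect control and ±100 the full control effect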
Procedure, shortened: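 HepG2-CYP2B6-hCAR double-stable cells plated, 4hr attach; cpd pin-transferred; CITCO 50 nM final; 24hr 37C/5% CO2; CellTiter-Fluor 1hr (fluorescence), then ONE-Glo luminescence.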

[9] = target: Nuclear receptor subfamily 1 group I member 3 (Homo sapiens) (UniProt Q14994); experiment: qHTS for Constitutive Androstane Receptor (CAR) Agonist screened against the NCATS CANVASS Library (AID 1347373);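 further: every well also contained 1.5 µM PK11195 alongside the test compound; 0% is about no effect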
Procedure, shortened: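 CAR agonism is scored as CYP2B6-promoter luciferase induction in a double-stable transfected HepG2 line, where 1.5uM PK11195 is included in each well. Compounds were tested over a 24hr exposure.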

[10] = qHTS for H2AX Agonists against the NCATS CANVASS Library (AID 1347378); further: potency means the concentration at half of the fitted maximal effect
Procedure, shortened: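 Phospho-H2AX (S139) in CHO-K1 lysates measured by HTRF, reported as 665/615 nm emission ratio after 24 hr antibody incubation at room temperature. Cells were first treated with a compound series for 3 hr at 37C (0.76% DMSO final).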

[11] = Inflammasome Signaling qHTS Counterscreen: IL-1-beta AlphaLISA counterscreen against the NCATS CANVASS Library (AID 1347381);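 further: cell-free check with purified IL-1β in medium and no THP-1 cells; 0% is about no effect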
Procedure, shortened: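 To flag interference with the AlphaLISA read-out, a known amount of purified IL-1-beta (4 pg) replaced cell supernatant. Detection used anti-IL-1-beta acceptor beads, biotinylated antibody and streptavidin donor beads at room temperature.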

[12] = Cytotoxicity qHTS for assessment of Hepg2 cells membrane integrity screened against the NCATS CANVASS Library (AID 1347387)
Procedure, shortened: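 Fluorescence proportional to lysed-cell number, from LDH leaking out of HepG2 cells exposed 5 hr at 37C to 0.59 nM - 46 uM compound (11-point qHTS), is measured after 10 min with CytoTox-ONE.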

[13] = qHTS assay for small molecule disruptors of mitochondrial membrane potential screened against the NCATS CANVASS Library (AID 1347389); further: nearly all actives have a fitted effect of over 60% in size; further: potency means the concentration at half of the fitted maximal effect
Procedure, shortened: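 Compounds tested in 11-point qHTS series on HepG2 cells for 1 hr; membrane-potential dye added for 30 min at 37C. Lower red-to-green ratio indicates loss of potential.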

[14] = Secretion counterscreen for inhibitors of the SERCaMP assay screened against the NCATS CANVASS Library (AID 1347390);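 further: light from luciferase secreted into medium read as a measure of general secretion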; further: potency means the concentration at half of the fitted maximal effect; on activity change, negative = inhibition: on the % scale 0 is the no-effect control and ±100 the full control effect
Procedure, shortened: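 Counterscreen for secretory-pathway interference: after 4 h attachment, SH-SY5Y-GLuc cells were exposed 20 hours to compounds (final 0.001 - 77 uM), then coelenterazine added and GLuc luminescence recorded; Brefeldin A served as control.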

[15] = qHTS for activators of dead-cell proteases activity screened against the NCATS CANVASS Library (AID 1347392);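 further: luminescence from protease leaking out of membrane-damaged cells cleaving impermeant substrate; rising signal means more cytotoxicity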; further: potency means the concentration at half of the fitted maximal effect
Procedure, shortened: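 Compounds are pin-transferred onto attached HepG2 cells, giving 11 final concentrations. After 5 h at 37C, AAF-aminoluciferin reagent is added and luminescence is recorded at room temperature.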

[16] = Vero-766 cells viability qHTS against the NCATS CANVASS Library: Counterscreen for Zika virus inhibition assay (AID 1347394); further: nearly all actives have a fitted effect of over 60% in size; further: potency means the concentration at half of the fitted maximal effect
Procedure, shortened: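 CellTiter Glo luminescence measured cytotoxicity after 72 h at 37C in uninfected Vero 766 cells, plated at 1000 cells/well. Compounds were applied in an 11-point series. Wells without cells defined 100% inhibition.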

[17] = Viability qHTS for inhibitors of the SERCaMP assay screened against the NCATS CANVASS Library (AID 1347400); further: nearly all actives have a fitted effect of over 70% in size; further: potency means the concentration at half of the fitted maximal effect
Procedure, shortened: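 Cytotoxicity counter-screen: ATP content (CellTiter-Glo luminescence) of SH-SY5Y-GLuc SERCaMP MJH297 cells after 48 h at 37C with compounds in an 11-point qHTS series.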

[18] = Redox Reaction Profiling qHTS: Assay Interference Panel against the NCATS CANVASS Library (AID 1347401);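 further: 100% = activation by 2 µM chloranil control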
Procedure, shortened: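 Cell-free redox surrogate: 5 uM resazurin + 200 uM DTT, 50 mM HEPES pH 7.3/50 mM NaCl; cpds pinned, 11-pt qHTS; Ex525/Em598 read t0 and t=15 min, dark.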

[19] = SW1088 Cancer Cell Toxicity qHTS against the NCATS CANVASS Library (AID 1347350); further: nearly all actives have a fitted effect of over 75% in size; further: potency means the concentration at half of the fitted maximal effect
Procedure, shortened: as §1

[20] = NFAT Signaling Pathway (AID 444; active means well fitted curve in either direction with a large enough effect, not every such curve was filed as active;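 further: carbachol stimulus at about its EC50 of 1 µM final; on the % scale 0 is the no-effect control and ±100 the full control effect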); conditions: Jurkat NFAT-bla M1, carbachol, beta-lactamase ratio, 5 h
Procedure, shortened: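 Read-out: CCF4 FRET ratio (460 nm/530 nm) after 1 h RT dye loading, used for %activity and AC50 from titration series. Cells: Jurkat NFAT-β-lactamase/M1 line, treated with compound plus 1 uM carbachol for 5 h, 37 °C.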

Nuclear receptor subfamily 1 group I member 3 (Homo sapiens), sequence (Q14994 whole entry, looked up): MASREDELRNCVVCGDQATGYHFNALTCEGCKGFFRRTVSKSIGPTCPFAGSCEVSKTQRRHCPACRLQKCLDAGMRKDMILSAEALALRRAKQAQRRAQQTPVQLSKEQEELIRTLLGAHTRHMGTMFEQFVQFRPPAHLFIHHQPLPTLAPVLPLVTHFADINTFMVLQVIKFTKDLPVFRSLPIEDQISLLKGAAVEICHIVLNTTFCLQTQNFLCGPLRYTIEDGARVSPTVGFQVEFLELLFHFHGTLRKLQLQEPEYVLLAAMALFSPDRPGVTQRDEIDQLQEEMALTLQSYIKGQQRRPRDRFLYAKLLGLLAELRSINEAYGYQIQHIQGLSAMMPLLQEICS

CC[C@@H]1CN2CC[C@@]3(O)C(=Nc4cccc(OC)c43)[C@@H]2C[C@@H]1/C(=C\OC)C(=O)OC
inactive: Potency [1] | Potency [2] | Potency [3] | Potency [4] | outcome [5] | Potency [6] | Potency [7] | Potency [8] | outcome [9] | Potency [10] | outcome [11] | outcome [12] | Potency [13] | Potency [14] | Potency [15] | Potency [16] | Potency [17] | Potency [18]

CCN1C[C@]2(C)CC[C@H](O)[C@]34C1C(C[C@H]23)[C@@]12CC[C@H](CC14)[C@](O)(COC(=O)c1ccc(OC)c(OC)c1)[C@H]2O (stereo partly specified)
inactive: Potency [1] | Potency [19] | Potency [2] | Potency [4] | outcome [5] | Potency [6] | Potency [7] | Potency [8] | outcome [9] | Potency [10] | outcome [11] | outcome [12] | Potency [13] | Potency [14] | Potency [15] | Potency [16] | Potency [17] | Potency [18]

c1ccc2c3c([nH]c2c1)CNCC3
inactive: activity change, negative = inhibition ([20]; at 17.2 µM (top of the series)) 11% | Potency [1] | Potency [3] | Potency [4] | outcome [5] | Potency [6] | Potency [7] | Potency [8] | outcome [9] | Potency [10] | outcome [11] | outcome [12] | Potency [13] | Potency [14] | Potency [15] | Potency [16] | Potency [17] | Potency [18]
active: Potency [19] 26.6 µM

C[C@@H]1CC[C@@H](c2ccoc2)N2C[C@@]3(CC[C@@H]12)CS[C@@]1(CC[C@H]2[C@H](C)CC[C@@H](c4ccoc4)N2[C@@H]1O)C3
active: Potency [1] 6.66 µM | Potency [2] 8.41 µM | Potency [4] 8.33 µM | Potency [6] 8.33 µM | Potency [7] 11.7 µM | Potency [8] 8.31 µM | Potency [10] 10.9 µM | Potency [13] 13.2 µM | Potency [14] 12.2 µM | Potency [15] 11.7 µM | Potency [16] 7.41 µM | Potency [17] 13.5 µM
inactive: outcome [9] | outcome [11] | Potency [18]

CP(=O)(O)CCCN
inactive: activity change, negative = inhibition ([20]; at 38 µM (top of the series)) 0.206%

COc1ccc2[nH]cc(CCN(C)C)c2c1
inactive: activity change, negative = inhibition ([20]; at 17.2 µM (top of the series)) -12.1% | activity change, negative = inhibition ([20]; at 38 µM (top of the series)) -5.37%

CCCC[C@@H]1CC[C@H]2CCCC(CCC)N12 (stereo partly specified)
inactive: Potency [19] | Potency [2] | Potency [3] | Potency [4] | outcome [5] | Potency [6] | Potency [7] | Potency [8] | outcome [9] | Potency [10] | outcome [11] | outcome [12] | Potency [13] | Potency [15] | Potency [16] | Potency [17] | Potency [18]

CC1=CC(=O)C2=C(C)C[C@H](O)[C@@H]3[C@H](OC(=O)[C@@H]3C)[C@@H]12
inactive: Potency [1] | Potency [19] | Potency [2] | Potency [4] | outcome [5] | Potency [6] | Potency [7] | Potency [8] | outcome [9] | Potency [10] | outcome [11] | outcome [12] | Potency [13] | Potency [14] | Potency [15] | Potency [16] | Potency [17] | Potency [18]

CN1C(=O)CCS(=O)(=O)[C@H]1c1ccc(Cl)cc1
inactive: activity change, negative = inhibition ([20]; at 38 µM (top of the series)) 2.77%

O=C1C2CCN(CC2)C1(CO)CO
inactive: activity change, negative = inhibition ([20]; at 7.69 µM (top of the series)) -7.28%

CN1CCN(c2ccc3ccccc3n2)CC1
inactive: activity change, negative = inhibition ([20]; at 38 µM (top of the series)) -20.6%
